Assay [1] is described as follows: inhibitors of Cryptococcus chitosan production, flow cytometry, Cibacron Brilliant Red staining (AID 1347148).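 Note: compound exposure lasted three days at 37 degrees C.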 The settings on record: Cryptococcus neoformans chitosan, stronger effect = lower value; at 99.1 µM unless noted.
Assay [2] has as its system Aerobactin synthetase IucA (Klebsiella pneumoniae). Briefly: IucA aerobactin synthetase inhibitors, biochemical, Tocris library, absorbance (AID 1345561).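 Note: 100% = enzyme without compound and 0% = no enzyme.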 The note with it: purified IucA enzyme assay, absorbance (OD) read-out; stronger effect = lower value;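 tested at 8 µM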.
A short description of assay [3]: protection against mutant huntingtin cytotoxicity, PC12 cells, LDH release (AID 1610). The note with it: PC12 mutant huntingtin toxicity, final LDH at 4 uM, stronger effect = lower value. (In general: LDH leaks from cells whose membrane has failed.)
The nature of assay [4]: LFS_MB_1R medulloblastoma cell growth inhibition, synergistic combos for chromothripsis tumors, cisplatin or BGB combos (AID 1671452; in the data active = inhibition above about 80%;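 note: cells exposed for 96 hours before readout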). The settings on record: LFS_MB_1R medulloblastoma cells, stronger effect = higher value.
Assay [5] can be described thus: HTB85 osteosarcoma cell growth inhibition, synergistic combos for chromothripsis tumors, BGB or cisplatin IC20 combos (AID 1671453; in the data active = inhibition above about 80%;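 note: cells exposed for 96 hours before readout; 0% = vehicle DMSO and 100% = high DMSO killing control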). The settings on record: HTB85 osteosarcoma cells, drug combinations, stronger effect = higher value.
The nature of assay [6]: CRL2098 osteosarcoma cell growth inhibition, synergistic combos for chromothripsis tumors, BGB or cisplatin IC20 combos (AID 1671454; in the data active = inhibition above about 80%;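 note: cells exposed for 96 h before readout; 0% = vehicle DMSO and 100% = killing by high DMSO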). The settings on record: CRL2098 osteosarcoma cells, drug combinations, stronger effect = higher value.
Assay [7] is described as follows: HD-MB03 medulloblastoma cell growth inhibition, synergistic combos for chromothripsis tumors, BGB or cisplatin IC20 combos (AID 1671455; in the data active = inhibition above about 83%;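 note: 0% = vehicle DMSO and 100% = high DMSO as cytotoxic control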). The settings on record: HD-MB03 medulloblastoma cells, stronger effect = higher value.
Assay [8] can be described thus: UWB1.289 ovarian carcinoma cell growth inhibition, synergistic combos for chromothripsis tumors, BGB or cisplatin combos (AID 1671456; in the data active = inhibition above about 80%;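 note: cells exposed to compound for four days; 0% = vehicle DMSO and 100% = killing by high DMSO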). The note with it: UWB1.289 ovarian carcinoma cells, stronger effect = higher value.
A short description of assay [9]: LFS_MB_2R medulloblastoma cell growth inhibition, synergistic combos for chromothripsis tumors, cisplatin combos (AID 1671457; in the data active = inhibition above about 80%;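 note: cells exposed to compound for four days before readout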). The settings on record: LFS_MB_2R medulloblastoma cells, stronger effect = higher value.
Assay [10] in a line: MDA-MB-436 breast carcinoma cell growth inhibition, synergistic combos for chromothripsis tumors, BGB or cisplatin combos (AID 1671458).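 Note: cells exposed for 96 hours; 0% = vehicle DMSO and 100% = killing by high DMSO.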 The note with it: MDA-MB-436 breast carcinoma growth inhibition, drug combinations, stronger effect = higher value.
Assay [11] can be described thus: UWB1.289_BRCA1 ovarian cancer growth, cell-based, BGB or cisplatin combinations (AID 1671459; in the data active = inhibition above about 80%). The settings on record: UWB1.289 BRCA1 ovarian carcinoma, drug combinations, stronger effect = higher value.
Assay [12] can be described thus: human astrocyte viability loss, single and combined drugs, cytotoxicity control for chromothriptic childhood tumor combination screen, cell-based, BGB or cisplatin IC20 combos (AID 1671460; in the data active = inhibition above about 80%;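 note: cells exposed to compounds for 96 hours before viability readout; 0% = vehicle and 100% = killing control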). The settings on record: Human astrocytes, drug combinations, stronger effect = higher value.
Assay [13] in a line: growth inhibition of BT084 medulloblastoma cells, cell-based, ICGC_MB145, cisplatin and BGB IC40 combos (AID 1671461; in the data active = inhibition above about 80%;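 note: cells exposed to drugs for 96 hours; 0% = vehicle DMSO and 100% = high DMSO full killing control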). The settings on record: drug combinations, stronger effect = higher value.
Assay [14] can be described thus: growth inhibition of RCMB18 medulloblastoma cells, cell-based, cisplatin and BGB IC40 combos (AID 1671462; in the data active = inhibition above about 80%;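 note: cells exposed to compound for four days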). The settings on record: stronger effect = higher value.
Assay [15] is described as follows: growth inhibition of CRL1545 osteosarcoma cells, cell-based, cisplatin and BGB IC20 combos (AID 1671464; in the data active = inhibition above about 80%;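 note: cells exposed to compound for 96 hours before readout; 0% = vehicle DMSO and 100% = high DMSO killing control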). The settings on record: stronger effect = higher value.
[16] abbreviates: measured here: combination with cisplatin, at 0.5 µM.
[17] abbreviates: measured here: combination with cisplatin, at 5 µM.

What is called remaining activity is the signal under treatment as a percentage of the control signal. As a reminder, the inhibition is the drop in the measured response relative to a control, in per cent.

Records with an inconclusive call do not appear. Active and inactive are the calls of the source. Unless noted, the rule behind the calls is not given here.

For the compound `CN1CCN(CCCN2c3ccccc3Sc3ccc(C(F)(F)F)cc32)CC1`, the fold fluorescence in assay [1] is 10.1 [at 122.7 µM] (inactive).

On to `NC(N)=NC(=O)c1nc(Cl)c(N)nc1N`, for which the remaining activity in [2] is 101% (inactive). For the same compound, the fold fluorescence in assay [1] is 7.16 [at 217.7 µM] (inactive).

`CNC(=O)Oc1ccc2c(c1)[C@]1(C)CCN(C)[C@@H]1N2C` yielded a normalised LDH release in assay [3] of 0.859.

As for `Cc1c(OCC(F)(F)F)ccnc1CS(=O)c1nc2ccccc2[nH]1` (configuration not stated), the remaining activity in assay [2] is 87.5% (inactive).

As to `O=C1N=C(O)CN1/N=C/c1ccc(-c2ccc([N+](=O)[O-])cc2)o1`, in [2], the remaining activity was 110% (inactive). For the same compound, the fold fluorescence in assay [1] was 4.66 [at 159.1 µM] (inactive).

`CNCCCC12CCC(c3ccccc31)c1ccccc12`: the remaining activity in [2] is 112% (inactive).

With `CC[C@]1(O)C[C@@H]2CN(CCc3c([nH]c4ccccc34)[C@@](C(=O)OC)(c3cc4c(cc3OC)N(C)[C@H]3[C@@](O)(C(=O)OC)[C@H](OC(C)=O)[C@]5(CC)C=CCN6CC[C@]43[C@@H]65)C2)C1`, the fold fluorescence in assay [1] was 15.3 [at 55 µM] (inactive).

`OCCN(CCO)c1nc(N2CCCCC2)c2nc(N(CCO)CCO)nc(N3CCCCC3)c2n1`: the remaining activity in assay [2] was 98% (inactive). Further, in [1], the fold fluorescence is 2.89 (active).

Regarding `Nc1nc2ccc(OC(F)(F)F)cc2s1`, in assay [2], the remaining activity is 83.1% (inactive).

As to `CCn1cc(C(=O)O)c(=O)c2cc(F)c(N3CCNCC3)cc21`, the inhibition is 16.4% (inactive) in assay [4] (at 0.5 µM); -0.695% in assay [4] (measured here: combination with BGB IC40, at 0.05 µM); 26.1% in assay [4] (setting [16]); 22.9% in assay [4] (setting [17]); -8.02% (inactive) in [5] (at 0.5 µM); -33.2% in assay [5] (measured here: with BGB IC20, at 0.5 µM). The inhibition was -19.1% in [5] (measured here: with BGB IC20, at 5 µM); 12.6% in [5] (measured here: with cisplatin IC20, at 0.5 µM); -7.29% in [5] (measured here: with cisplatin IC20, at 5 µM); 1.89% in assay [5] (single agent, at 5 µM); -43.9% (inactive) in assay [6] (at 0.5 µM); -32.8% in [6] (measured here: combination with BGB at IC20, at 0.5 µM). In addition, the inhibition in [6] (measured here: combination with cisplatin at IC20, at 0.5 µM) was -33.5%; in [7] (at 0.5 µM), -1.96% (inactive); in assay [7] (measured here: combo with BGB at IC20, at 0.5 µM), -6.97%; in [7] (measured here: combo with cisplatin at IC20, at 0.5 µM), 4.39%; in assay [8] (at 0.5 µM), 3.04% (inactive); in assay [8] (measured here: inhibition with BGB combination, at 0.05 µM), -22.6%. The inhibition in assay [8] (measured here: inhibition with cisplatin combination, at 0.05 µM) was -1.67%; in assay [9] (at 0.5 µM), -18.9% (inactive); in assay [9] (setting [16]), -13.2%; in [9] (setting [17]), -11.8%; in assay [10] (at 0.5 µM), -18.4% (inactive); in [10] (measured here: BGB combination, at 0.5 µM) it was -12.8%. Further, the inhibition in assay [10] (measured here: BGB combination, at 5 µM) was -3.58%; in assay [10] (measured here: cisplatin combination, at 0.5 µM) it was -41.9%; in [10] (measured here: cisplatin combination, at 5 µM), -18.8%; in [11] (BGB combination, concentration series, at 5 µM), -3.45%; in assay [11] (at 0.5 µM), 2.01% (inactive); in assay [11] (cisplatin combination, concentration series, at 5 µM) it was 12.5%. In addition, the inhibition is 5.02% (inactive) in assay [12] (at 0.5 µM); 10.6% in assay [12] (measured here: combo with BGB IC20, at 0.5 µM); -14.6% in assay [12] (measured here: combo with cisplatin IC20, at 0.5 µM); -27.2% (inactive) in assay [13] (at 0.5 µM); -24.4% in [13] (cisplatin combination, at 0.5 µM); -61.7% in [13] (cisplatin combination, at 5 µM). Further, the inhibition in assay [13] (measured here: BGB IC40 combination 0.05 uM, at 0.05 µM) is -27.3%; in [13] (single agent, at 5 µM), -32.3%; in [14] (at 0.5 µM), -5.94% (inactive); in assay [14] (cisplatin combo, at 5 µM), -71.7%; in assay [14] (measured here: BGB IC40 combination, at 0.05 µM) it was -15.2%; in [14] (setting [16]), 20.7%. In addition, the inhibition in assay [14] (single agent, at 5 µM) is -42.9%; in assay [15] (at 0.5 µM), -19.2% (inactive); in [15] (measured here: with BGB IC20 combination, at 0.5 µM), -33.4%; in [15] (measured here: with cisplatin IC20 combination, at 0.5 µM) it was -12.1%; in [15] (single agent, at 0.05 µM) it was 20.3%; in assay [15] (single agent, at 5 µM), 24%.

Regarding `COc1ccc2c(c1)c(CC(=O)O)c(C)n2C(=O)c1ccc(Cl)cc1`, in [2], the remaining activity was 120% (inactive). The fold fluorescence in assay [1] is 4.17 [at 139.7 µM] (inactive).

The values above are taken from PubChem BioAssay.
